Compounds without any hit were thinned out: in the full panel of roughly 83,000, 20% have a hit.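 Testing used 96-well plates and a 48-hour single-concentration exposure. Example: -40 means 40% of the starting cells died.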 Values without a mark were called inactive. Calls of active or inactive are those of the source. How the source made its calls: active means growth percent below 10; inactive means the rest.

The assay relates to MDA-MB-468 breast. The experiment in a line: NCI-60 one-dose screen, 48 h (100 = growth as untreated, 0 = no growth, -100 = all killed). The note with it: 10 µM unless noted.
`CC/C=C\C[C@H](O)C/C=C1/C(=O)C(Cl)=C[C@@H]1C/C=C\CCCC(=O)O`: the growth is 41.1%.
As to `CCCCCC(=O)O[C@]1(C(C)=O)CCC2C3CCC4=CC(=O)CC[C@]4(C)C3CC[C@@]21C` (some centres undefined), the growth is -2.63% (active).
`CN1CC[C@H](c2c(O)cc(O)c3c(=O)cc(-c4ccccc4Cl)oc23)[C@H](O)C1`: the growth was -42.7% (active).
For the compound `CC[C@H]1CN2CCc3cc(OC)c(OC)cc3C2C[C@@H]1CC1NCCc2cc(OC)c(OC)cc21` (some centres undefined), the growth is -59.5% (active).
As for `CCOC(=O)c1cnn(CC(O)c2ccc(F)cc2)c1NC(=O)Nc1ccccc1F` (centres undefined), the growth is 85.8%.
For `N#C/C(=C\c1ccc(-c2ccc(Br)cc2)o1)c1nc(-c2ccco2)cs1` the value was -26.8% (active); for `NC(=O)c1cc(Br)cc(Br)c1NS(=O)(=O)c1ccccc1`, 106%.
As for `CN1C(=O)N(C)C2Nn3c(s/c(=C4\C(=O)N(CCc5ccccc5)c5ccccc54)c3=O)=NC21` (centres undefined), the growth was 39%.
For `CCOC(=O)C1CN(Cc2ccccc2)C(=O)C1=O` (centres undefined) the value was 106%.
Turning to `C=CC(C)C(C)(C)O` (centres undefined), the growth was 106%.
To `COc1cc(C2C(C(=O)OCc3ccccc3)=C(C)NC(C)=C2C(=O)OCc2ccccc2)cc(OC)c1OC` belongs 11.6%; to `CCN1CCN(Cc2ccc(NC(=O)Nc3nc(-c4cc(OC)c(OC)c(OC)c4)cs3)cc2C(F)(F)F)CC1`, -0.339% (active); to `Oc1ccc(-c2nc3ccc4[nH]ncc4c3c3c2CCCC3)c2cccnc12`, -17.1% (active).
In the case of `CCCCC(CC)COC(=O)C[N+](C)(C)CCOC(c1ccccc1)c1ccccc1` (centres undefined), the growth is -39% (active).
For `N#Cc1c(-c2ccc(Cl)cc2)nc(SCC(=O)NC2=NN=C(c3ccccc3)CS2)[nH]c1=O` the value was 47.7%.
With `COc1cc(NC(=O)C2=C(C)NC(C)=C(C(=O)Nc3cc(OC)c(Cl)cc3OC)C2c2cccc([N+](=O)[O-])c2)c(OC)cc1Cl`, the growth is -11.7% (active).
For `C=C1C(=O)O[C@H]2[C@H]1CC/C(COC(=O)NCc1ccc(Cn3c(=O)sn(CCCI)c3=O)cc1)=C\CC[C@@]1(C)O[C@@H]21`, the growth is -28.8% (active).
Regarding `N#CSCc1cc(Cl)c(CSC#N)cc1Cl`, the growth is 66%.
On to `Cc1cccc(N2CCN(C3=C(Cl)C(=O)c4ncccc4C3=O)CC2)c1`, for which the growth is -66.6% (active).
To `CCCCCCCCCCCCCCCCCC1=NCCN1CCNC(C)=O` belongs 114%; to `O=C(c1ccccc1)C(c1ccccc1)N1CCOCC1` (centres undefined), 103%; to `c1ccc([P+](CCC[P+](c2ccccc2)(c2ccccc2)c2ccccc2)(c2ccccc2)c2ccccc2)cc1`, 23.7%.
Turning to `COc1ccc(Cl)cc1NC(=O)c1c(NC(=O)C(F)(F)C(F)(F)F)sc2c1CCCCC2`, the growth was -16.9% (active).
To `O=C(Nc1ccc(I)cc1F)c1cc(Br)ccc1O` belongs -2.63% (active).
For `CN(C)C(=S)SCN1C(=O)c2ccc([N+](=O)[O-])cc2S1(=O)=O` the value was 88.4%; for `Cn1c(=O)c2[nH]c(CCCc3nc4c([nH]3)c(=O)n(C)c(=O)n4C)nc2n(C)c1=O`, 103%.
For the compound `Cc1ccc(NC(=O)NC(=O)CSc2nc3ccccc3nc2C)cc1`, the growth is 19.6%.
For `COc1ccc(Nc2ncc(Br)c(NCCCNC(=O)C3CCC3)n2)cc1`, the growth was 71.2%.
Consider `COc1cc2oc(-c3cccc(C(=O)Nc4ccc(Cl)cc4)c3)cc(=O)c2c(OC)c1OC`, for which the growth is 43.6%.
Consider `O=C1CS/C(=N/c2nnc(-c3ccc(O)cc3)s2)N1`, for which the growth was 116%.
For the compound `CC1=C(C(=O)OCC2CCN(C(=O)OC(C)(C)C)CC2)[C@H](c2cccc(C#N)c2)C2=C(CC(C)(C)CC2=O)N1`, the growth was 59.9%.
As for `CC1(C)c2[nH]c3ccccc3c2C[C@]2(C)[C@H]3CC=C4[C@@H]5C[C@@](C)(C(N)=O)CC[C@]5(C)CC[C@@]4(C)[C@]3(C)CC[C@@H]12`, the growth is 21.7%.
`COc1ncc(-c2ccc3nccc(C#CCCCCC(=O)NO)c3c2)cc1NS(=O)(=O)c1ccc(F)cc1F`: the growth is -37.1% (active).
To `COc1ccc(C2=NN(C(=O)c3cc(OC)c(OC)c(OC)c3)C(c3ccc(C#N)cc3)C2)cc1OC` (centres undefined) belongs -25.8% (active).
For `CCCOC(=O)C1(O)CCCC1`, the growth is 97.1%.
For the compound `CCCCCCCCCCCCCCCCCC1=NCCN1C(=O)OCCO`, the growth is -67.1% (active).
Turning to `O=C(Nc1ccc(F)cc1)c1c(NC(=O)C(F)(F)F)sc2c1CCCCC2`, the growth was -17% (active).
`CCc1c2c(nc3ccc(OC(=O)N4CCC(N5CCCCC5)CC4)cc13)-c1cc3c(c(=O)n1C2)COC(=O)[C@]3(O)CC`: the growth was -31.2% (active).
Regarding `O=C(C=C=Nc1ccccc1)C(=O)N=C=Cc1ccccc1`, the growth was 22%.

For the origin of these results see PubChem BioAssay (NCI).
